Test results taken from PubChem BioAssay (NCI).
Compounds without any hit were thinned out: in the full panel of roughly 83,000, 20% have a hit.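 Compound tested at a single concentration for 48 hours in 96-well plates; a percent growth value below 10 was scored as active.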 A number with no mark means an inactive call. Active and inactive are the calls of the source.

Key:
Experiment in all cases: NCI-60 one-dose screen, 48 h (100 = growth as untreated, 0 = no growth, -100 = all killed)
Settings in all cases: 10 µM unless noted
NCI-H23 lung = system: NCI-H23 lung
NCI-H226 lung = system: NCI-H226 lung
NCI-H322M lung = system: NCI-H322M lung
HOP-62 NSCLC = system: HOP-62 NSCLC
NCI-H460 lung = system: NCI-H460 lung
HOP-92 NSCLC = system: HOP-92 NSCLC
NCI-H522 lung = system: NCI-H522 lung
A549/ATCC NSCLC = system: A549/ATCC NSCLC
786-0 renal = system: 786-0 renal
COLO 205 colon = system: COLO 205 colon

Compound | growth (NCI-H23 lung) | growth (NCI-H226 lung) | growth (NCI-H322M lung) | growth (HOP-62 NSCLC) | growth (NCI-H460 lung) | growth (HOP-92 NSCLC) | growth (NCI-H522 lung) | growth (A549/ATCC NSCLC) | growth (786-0 renal) | growth (COLO 205 colon)
Cc1ccc(N=C2CSc3nnc(-c4csc5c4CCCC5)n3N2)cc1 | 41% | 69.5% | 57.9% | 27.9% | 11.8% | 67.7% | 29% | 26.5% | 32.3% | -4.99% (active)
CN1C/C=C\CCOc2cccc(c2)-c2ccnc(n2)Nc2cccc(c2)C1 | -56.6% (active) | -33.7% (active) | -17.7% (active) | -44.5% (active) | -73.6% (active) | -15.5% (active) | -70.1% (active) | -50.1% (active) | -85.9% (active) | -81.6% (active)
CC/C(=C(/c1ccc(Cl)cc1)c1ccc(OCCN2CCCCC2)cc1)c1ccc(Cl)cc1 | 61.9% | 84.5% | 93.1% | 86.8% | 79.7% | 85.2% | 65.3% | 73% | 76.7% | 70.4%
CC(C)NC[C@@H](C(=O)N1CCN(c2ncnc3c2[C@H](C)C[C@H]3O)CC1)c1ccc(Cl)cc1 | 58.7% | 56.2% | 55.6% | 54% | 29.3% | 2.39% (active) | 53% | 38% | 4.37% (active) | 20.2%
CCOc1cc2ncc(C#N)c(Nc3ccc(OCc4ccccn4)c(Cl)c3)c2cc1NC(=O)/C=C/CN(C)C | 39.9% | 47.2% | 0.942% (active) | 38.6% | -62.2% (active) | 39.3% | 6.98% (active) | 22.3% | -74.7% (active) | 27.4%
COC(=O)C1=C(C(=O)OC)C23C=C(C)C1C2=C(C)C1(CC1)[C@@](C)(O)C3=O (stereo not given in full) | -20.9% (active) | -34.8% (active) | -9.66% (active) | -21.7% (active) | 0.847% (active) | -19.3% (active) | -11% (active) | 1.39% (active) | -20.6% (active) | -51.9% (active)
CNC(=O)c1cc(Oc2ccc(NC(=O)Nc3cc(C(C)(C)C)nn3-c3ccc4ncccc4c3)c(F)c2)ccn1 | -49.5% (active) | -15.9% (active) | -17.8% (active) | -41.4% (active) | -40.8% (active) | -10.8% (active) | -47.7% (active) | -16.1% (active) | -16.7% (active) | -78.1% (active)
CS(=O)(=O)N1CCc2c(-c3cnc(N)nc3)nc(N3CCOCC3)nc21 | 22.9% | 5.8% (active) | -12.9% (active) | 4.78% (active) | 10% | -22.5% (active) | 10.5% | -0.665% (active) | -13.7% (active) | -6.6% (active)
C=CCCCC(=O)CCC(=O)OCC1O[C@@H](O[C@@H]2C(O)[C@@H](OC(C)=O)C(C)O[C@H]2O[C@H](CC=C)CCCCC)C(O)[C@@H](OC(=O)/C(C)=C/C)[C@@H]1OC(=O)/C=C/c1ccccc1 (stereo not given in full) | 35.3% | 9.34% (active) | 39.6% | 9.18% (active) | 10.6% | 0.347% (active) | 34.8% | 24.6% | 18.9% | -8.37% (active)
COc1cc2c(cc1OCCCCCCN1CCN(c3ncnc4ccccc34)CC1)N=CC1CCCN1C2=O (stereo not given) | -26.1% (active) | -54.9% (active) | -2.96% (active) | -25.9% (active) | 3.48% (active) | -21.7% (active) | -55.2% (active) | 1.08% (active) | -10.3% (active) | -57.1% (active)
N#Cc1c(NC(=O)c2cccs2)[n+]([O-])c2ccc(F)cc2[n+]1[O-] | 98.5% | 88.6% | 99.1% | 68.1% | 99.1% | 73.3% | 87% | 106% | 103% | 86.1%
O=[N+]([O-])c1cc(Br)cc2c1[nH]c1ccc(Br)cc12 | 58% | 53.9% | 58% | 39.2% | 73.5% | 44.2% | 63.5% | 52.3% | 44.3% | 52.1%
CO[C@H](C(=O)N[C@@H](CCCCNC(=O)OCc1ccccc1)C(=O)OC(C)(C)C)[C@@H]1Cc2cc3cc(OC4CC(OC5CC(O)C(O)C(C)O5)C(O)C(C)O4)c(C)c(O)c3c(O)c2C(=O)[C@H]1OC1CC(OC2CC(OC3CC(C)(O)C(O)C(C)O3)C(O)C(C)O2)C(O)C(C)O1 (stereo not given in full) | -42.6% (active) | -75.5% (active) | 20.2% | -15% (active) | -17.6% (active) | -82.6% (active) | -16% (active) | -25.7% (active) | -89.8% (active) | -20.7% (active)
C[C@@H](C[C@H](CCO)c1cc(C(F)(F)F)cc(C(F)(F)F)c1)c1ccc2ccccc2c1 | 85.3% | 91.1% | 99.1% | 85.6% | 106% | 96.5% | 76.7% | 87.7% | 87.5% | 97%
[2H]C1([2H])[C@H](C)O[C@H](C)C([2H])([2H])N1c1ccc(NC(=O)c2cccc(-c3ccc(OC(F)(F)F)cc3)c2C)cn1 | 58.5% | 58.7% | 83.4% | 77.7% | 85.1% | 8.86% (active) | 44.7% | 68.9% | 74.1% | 81.6%
CCN(CC)Cc1cc(Nc2cc(C(F)(F)F)c(C#N)c3nc4ccccc4n23)ccc1O | 17.2% | 16.5% | 16.3% | 14% | 6.25% (active) | -30.2% (active) | -55.3% (active) | 6.97% (active) | 11.9% | -31.4% (active)
CC(=O)NCC(=O)N1[C@@H]2CC[C@H]1c1ccc(Nc3ncc(C(F)(F)F)c(NC4CCC4)n3)cc12 | 27.9% [2.5 µM] | 42.8% [2.5 µM] | 14.2% [2.5 µM] | 23% [2.5 µM] | 16.3% [2.5 µM] | -1.13% [2.5 µM] (active) | 46.1% [2.5 µM] | 34% [2.5 µM] | 42.4% [2.5 µM] | -22.6% [2.5 µM] (active)
CCc1nc2cc(F)c(/C=C/C(=O)NO)cc2c(=O)n1CCc1ccccc1 | 25.9% | 32.7% | 23.1% | 5.35% (active) | 7.49% (active) | 15.5% | -7.46% (active) | 14.9% | -5.29% (active) | -23.3% (active)
C=CC(=O)Nc1cc(Nc2nccc(-c3cn(C)c4ccccc34)n2)c(OC)cc1N(C)CCN(C)C | 8.43% (active) | -50.5% (active) | -5.77% (active) | -23.9% (active) | -54.8% (active) | -15.8% (active) | -68.6% (active) | -43.5% (active) | -87.9% (active) | -81.1% (active)
COc1cccc(Nc2ncnn3ccc(CN4CC[C@@H](N)[C@H](O)C4)c23)c1 | 36.3% | 5.97% (active) | 0.241% (active) | 18.7% | 73.8% | 26.3% | 14.4% | 12.1% | 13.1% | 34.6%
